12-LOX inh: inhibitors of human 12S-lipoxygenase ALOX12. P18054. hit rate 1.1% among 580,000. purified 12hLO, xylenol orange hydroperoxide absorbance. AID 1671190. Potency, µM (highest dose often 108 µM), for inactives: at the highest dose activity change, negative = inhibition, most hits filed as inhibitors; note: % is set by controls: 0 for no effect and ±100 for the full control effect
Target sequence (P18054 whole entry, looked up): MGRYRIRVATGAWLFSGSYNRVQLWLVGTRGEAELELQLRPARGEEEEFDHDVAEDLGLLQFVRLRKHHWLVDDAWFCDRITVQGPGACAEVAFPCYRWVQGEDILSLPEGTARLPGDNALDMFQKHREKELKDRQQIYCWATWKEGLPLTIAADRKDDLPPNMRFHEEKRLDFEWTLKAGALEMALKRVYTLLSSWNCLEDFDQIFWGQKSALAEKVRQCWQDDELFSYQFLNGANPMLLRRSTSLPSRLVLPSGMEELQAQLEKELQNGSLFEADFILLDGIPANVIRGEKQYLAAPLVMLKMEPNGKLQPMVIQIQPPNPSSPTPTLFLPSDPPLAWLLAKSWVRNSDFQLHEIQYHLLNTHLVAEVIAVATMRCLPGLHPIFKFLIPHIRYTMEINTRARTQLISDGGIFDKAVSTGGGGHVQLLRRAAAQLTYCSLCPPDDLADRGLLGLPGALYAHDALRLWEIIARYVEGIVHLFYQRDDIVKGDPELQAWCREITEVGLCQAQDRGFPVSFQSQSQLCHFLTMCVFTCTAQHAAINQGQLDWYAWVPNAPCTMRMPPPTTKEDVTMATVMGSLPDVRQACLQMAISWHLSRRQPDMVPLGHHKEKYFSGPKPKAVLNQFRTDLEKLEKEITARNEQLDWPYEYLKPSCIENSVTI
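Purified human 12hLO at 150 nM in 25 mM Hepes, 0.01% Triton X-100, pH 7.0, preincubated 15 min at room temperature with compound. Reaction started with 40 uM arachidonic acid, 30 min at room temperature. Hydroperoxide measured by Fe-xylenol orange, 573/405 nm absorbance ratio.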
Chronic BCR inh: blocks chronic active B-cell receptor signaling; ABC-DLBCL IkBa-CBG/CBR reporter, luminescence ratio, 4 h; Potency, µM (series often up to 46.1 µM), inactives show at the top dose activity change, negative = inhibition, actives largely listed as inhibitors; hit rate 0.05% among 340,000; active = well fitted inhibition curve with a large enough effect in the signal ratio, with a control signal flat, not every such curve was filed as active; inconclusive = small, poorly fitted or top-dose-only effect, or effect the other way, or a change in a side signal; the % refers to the signal ratio;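 note: plate controls were basal doxycycline-induced cells for no effect and cells given 10 µM MG132 for full effect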
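Doxycycline induced both beetle luciferases in TMD8 lymphoma cells; IKK-driven degradation limits the IkappaBalpha-fused green signal, while red luminescence normalises for cell number and nonspecific effects. Compounds tested up to 46 uM, 4 hrs.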
Glioma ERSR ind: induces the endoplasmic reticulum stress response in human glioma cells. U87-MG GRP78 promoter luciferase reporter, 16 h. Potency, µM, without a hit: top-dose activation, hits mostly activators. hit rate 0.02% among 420,000; note: series mostly up to about 76 µM; % of control where 0% means no effect; nearly all actives have a fitted effect of over 35% in size
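ERSR induction read as luciferase luminescence (Bright-Glo, 10 min at room temperature) in stably transfected human U87-MG glioma cells exposed to compounds for 16 h, using GRP78 as sensor.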
Apoferritin bind: binds horse apoferritin like a general anesthetic. apoferritin/1-aminoanthracene competitive binding, fluorescence. Potency, µM (highest dose often 77.5 µM), inactives show top-dose activity change, negative = displacement, actives largely listed as inhibitors. hit rate 0.074% among 350,000; note: % is set by controls: 0 for no effect and ±100 for the full control effect; nearly all actives have a fitted effect of over 20% in size
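Horse-spleen apoferritin (10 uM) was mixed with 50% saturated 1-aminoanthracene in PBS, exposed to compounds for 10 min at room temperature, and read for fluorescence (ex 380 nm, em 535 nm). Competitive displacement was fitted with a four-parameter Hill equation.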
Active calls of the source: *; i = inactive; ? = inconclusive; / = not tested or not shown; ! = not active in a repeat; [ ] = dose if it differs, or a comment. The list is not random: actives were taken first. Their share in the collection is about 1.1%. Unless noted, calls come from the whole dose curve; as a rule, active = well fitted curve in the direction sought with a large enough effect; inconclusive = small, poorly fitted or top-dose-only effect, or another doubt; inactive = no such curve, though single readings can be large; an effect the other way counts as inactive or inconclusive. Potency is the fitted concentration of half-maximal effect.

SMILES	12-LOX inh	Chronic BCR inh	Glioma ERSR ind	Apoferritin bind
CC(C)CCSc1nc2c(c(=O)[nH]c(=O)n2C)n1C(C)C	36%	/	/	/
Cc1cccnc1NC(=S)NCCc1ccccc1	7.1µM*	-1%	11%	0%
O=C(CC1C(=O)NCCN1Cc1cccc(F)c1F)NCCCC1CCCC1 (configuration not stated)	-25%	-6%	-5%	32µM*
O=C(COc1cc2oc(=O)cc(-c3ccccc3)c2cc1Cl)NCc1cccnc1	4%	/	/	/
Cc1cc(NS(=O)(=O)c2ccc(NC(=S)NC(=O)c3ccc(Br)cc3)cc2)no1	10µM*	6%	-2%	-11%
COc1ccc(NS(=O)(=O)c2cc([N+](=O)[O-])ccc2NN=Cc2ccccc2OCC(=O)O)cc1	?	3%	-2%	/
Cc1cc2oc(C(=O)N(Cc3ccccc3)Cc3ccco3)cc(=O)c2cc1Cl	0%	/	/	/
COc1ccc(NC(=O)C(C)n2nnc3sc(-c4ccccc4)cc3c2=O)cc1Cl (configuration not stated)	?	/	/	-4%
Cc1cccc(Nc2c3c(nc4ccccc24)CCC3)c1	?	1%	-5%	-7%
CNc1nc(-c2ccccc2C)nc2ccccc12	40µM*	/	-3%	/
Cc1ccc(C)c(OCC(=O)NCc2cccs2)c1	8%	/	/	/
C[n+]1c2n(c3ccccc31)N=C(c1cc(C(C)(C)C)c(O)c(C(C)(C)C)c1)CS2	28µM*	?	-12%	?
CCOc1cc(C2/C(=C(/O)c3ccc(OC(C)C)cc3)C(=O)C(=O)N2CCCOC)ccc1O (configuration not stated)	20µM*	19%	-2%	-5%
COc1ccc(CN2CCOCC2)cc1Br	27%	-2%	2%	-21%
CC(C)c1ccc(NC(=S)NN(c2ccccc2)c2ccccc2)cc1	40µM*	4%	-4%	-18%
CCOCc1cnc(C)nc1NCC(=O)c1c(C)n(C)c2ccc(OC)cc12	?	?	-5%	?
NN/C(=C\[N+](=O)[O-])Nc1ccc(Cl)cc1	35µM*	?	5%	-24%
CCN(CC)/C(Sc1ccccc1)=C(/C(Cl)=C(Cl)Cl)[N+](=O)[O-]	7.9µM*	5%	-5%	-6%
Cc1cccnc1NCc1ccc(O)c2ncccc12	?	-11%	-3%	?
COc1ccc(C(=O)Nc2ccc3c(c2)OCCCO3)c(O)c1	-3%	/	/	/
OC(CC#CCN1CCN(CC#CCC(O)(c2ccccc2)c2ccccc2)CC1)(c1ccccc1)c1ccccc1	11µM*	/	/	/
N#Cc1ccccc1NC(=O)CCN1CCCN(Cc2cccs2)CC1	-4%	/	/	/
Cc1ccc(S(=O)(=O)/N=C2/NC(=O)/C(=C\c3ccccc3)S2)cc1	40µM*	-1%	0%	/
O=[N+]([O-])c1ccc2c(c1)-c1ccccc1C2O (configuration not stated)	7.1µM*	/	1%	/
Cc1ccc(S(=O)(=O)N(C)C)cc1C(=O)OC(C)C(=O)c1ccccc1 (configuration not stated)	37%	/	/	/
SMILES	12-LOX inh	Chronic BCR inh	Glioma ERSR ind	Apoferritin bind
C=CCNC(=S)N/N=C/c1ccc(-c2ccc(OC)cc2)o1	40µM*	?	-2%	163%
C=CCSc1nc2sc3c(c2c(=O)n1CC)CCc1ccccc1-3	7.1µM*	-1%	-4%	-17%
CCc1ccc2[nH]c(=O)c(C3C(C#N)=C(N)Oc4c3ccc3cccnc43)cc2c1 (configuration not stated)	-30%	-1%	-5%	?
CCn1c(SCc2ccc(Cl)c(Cl)c2)nnc1C(C)NC(=O)c1ccc(OC)cc1 (configuration not stated)	-8%	-7%	-1%	4%
CCn1cc(C(=O)NC2CCCCC2C)c(=O)c2ccc(C)nc21 (configuration not stated)	16µM*	/	0%	-12%
CCCCn1c(NC(=S)Nc2ccccc2)nc2ccccc21	18µM*	?	?	4%
FC(F)(F)c1ccc(Cl)c(N/N=C/c2cccc(OCc3ccccc3)c2)c1	7.1µM*	/	/	/
O=C(CC[C@@H]1CNC(=O)[C@@H]2C[C@H](NC(=O)Nc3cccc(Cl)c3)CN12)NCc1cccnc1	45µM*	/	/	/
O=C(NNc1ccc([N+](=O)[O-])cc1)c1ccccc1Cl	-8%	-13%	-2%	?
COc1ccc(Nc2cc3c(cn2)cc(-c2cccc(C(F)(F)F)c2)n3C)cc1	45µM*	/	/	/
COc1cc(/C=C2\CCCc3c2nc2ccccc2c3C(=O)O)cc(Br)c1O	50µM*	-16%	-2%	6%
COc1cc(OC)c(C2CC(=O)N3CN(c4ccc(C)cc4)CSC3=C2C#N)cc1OC (configuration not stated)	7%	-12%	2%	?
COc1cccc(C(=O)N2CCC(N3C[C@H](O)C[C@H]3C(=O)N3CC=C(c4ccccc4)CC3)CC2)c1	45%	/	/	/
COc1ccc(-c2noc(C(=O)O)c2[C@@H](C)NC(=O)c2cc(C)n(C)n2)cc1	-12%[176 µM]	/	/	/
C/C(=N\NC(N)=S)C1(C)CCCCC1	?	?	1%	?
CCONC(=O)C(NC(=O)c1ccc(Cl)cc1)C(C)CC (configuration not stated)	2%	/	/	/
COc1ccc(C)cc1Nc1n[n+](-c2ccccc2)c(-c2cc(OC)c(OC)cc2Br)s1	40µM*	-18%	-5%	-20%
CCCOc1cccc(C(=O)NC(=S)Nc2cccc(NC(=O)c3ccccc3Cl)c2)c1	13µM*	?	-2%	-3%
O=C1CC(C(F)(F)C(F)(F)C(F)(F)C(F)F)=Nc2ccccc2N1	-3%	-2%	-2%	50µM*
Cc1[nH]n2c(=O)cc(-c3ccc(Cl)cc3)nc2c1-c1ccccc1	40µM*	/	2%	8%
COc1cccc(OC)c1OCCNCCO	9%	-3%	-3%	5%
COc1ccc(C(=O)c2nc3c(n2O)CCCCC3)cc1	?	?	0%	-18%
Cc1ccc(C2=NOC(=O)/C2=C\c2ccc(C)o2)cc1	16µM*	20%	3%	-2%
Cc1ccc2nc(N3C(=O)C(O)=C(C(=O)c4ccc(C)o4)C3c3ccc(O)cc3)sc2c1 (configuration not stated)	28µM*	?	3%	/
Nc1nc(N)c(N=Nc2ccc(S(N)(=O)=O)cc2)c(=O)[nH]1	40µM*	?	-3%	-2%
SMILES	12-LOX inh	Chronic BCR inh	Glioma ERSR ind	Apoferritin bind
CC(CNC(=O)c1ccc2nccnc2c1)c1ccccc1 (configuration not stated)	-11%	/	/	/
COc1cc(CNn2c(C)n[nH]c2=S)cc(Cl)c1OCc1ccccc1	20µM*	?	-2%	-21%
CCCCc1c(-c2ccccc2OC)ncn1Cc1ccc(F)cc1F	2%	/	/	/
O=C(N1CCCC1)C12CC3CC(CC(C3)C1)C2	3%	10%	-3%	-11%
CC(C)(c1ccccc1)c1ccc(OCCCNCCO)cc1	-61%	-13%	-6%	11µM*
COC(=O)c1cc(NC(=S)NCc2ccc(Cl)cc2)cc(C(=O)OC)c1	45µM*	0%	-5%	-23%
Cc1ccc(NC(=O)Cn2c(-c3cnccn3)nc(C)c(C)c2=O)cc1Cl	20%	/	/	/
OC(C#CCN1CCCCC1)(c1ccccc1)c1ccccc1	3%	3%	-2%	19%
CCC(C(=O)Nc1nc2ccccc2s1)n1cnc2c1c(=O)n(C)c(=O)n2C (configuration not stated)	5%	/	/	/
CN1CCN(c2ncc3nc(-c4cc(F)cc(F)c4)c(=O)n(Cc4cccs4)c3n2)CC1	18µM*	/	-6%	/
COc1ccc(CN2CCC[C@]3(N[C@H](c4ccc(C(F)(F)F)cc4)[C@@H]4C(=O)N(Cc5ccccc5)C(=O)[C@@H]43)C2=O)cc1	?	/	-6%	/
CSc1nnc(N2C(=O)C(O)=C(C(=O)c3ccco3)C2c2cccc(Cl)c2)s1 (configuration not stated)	40µM*	?	-12%	1%
CC(C)C(=O)NC(Nc1cccc2ccccc12)C(Cl)(Cl)Cl (configuration not stated)	11µM*	/	/	/
